Screening data from PubChem.
TRPV1 potentiator = human TRPV1 potentiation; potentiation, % at 8.33 µM; hit rate 0.02% among 320,000; TRPV1-expressing cells, Fluo-8 calcium influx, capsaicin EC20 potentiation; Q8NER1; in the data active means potentiation above about 80%; inconclusive means between about 30% and that limit; further: 0% is about no effect
Target sequence (Q8NER1 whole entry, looked up): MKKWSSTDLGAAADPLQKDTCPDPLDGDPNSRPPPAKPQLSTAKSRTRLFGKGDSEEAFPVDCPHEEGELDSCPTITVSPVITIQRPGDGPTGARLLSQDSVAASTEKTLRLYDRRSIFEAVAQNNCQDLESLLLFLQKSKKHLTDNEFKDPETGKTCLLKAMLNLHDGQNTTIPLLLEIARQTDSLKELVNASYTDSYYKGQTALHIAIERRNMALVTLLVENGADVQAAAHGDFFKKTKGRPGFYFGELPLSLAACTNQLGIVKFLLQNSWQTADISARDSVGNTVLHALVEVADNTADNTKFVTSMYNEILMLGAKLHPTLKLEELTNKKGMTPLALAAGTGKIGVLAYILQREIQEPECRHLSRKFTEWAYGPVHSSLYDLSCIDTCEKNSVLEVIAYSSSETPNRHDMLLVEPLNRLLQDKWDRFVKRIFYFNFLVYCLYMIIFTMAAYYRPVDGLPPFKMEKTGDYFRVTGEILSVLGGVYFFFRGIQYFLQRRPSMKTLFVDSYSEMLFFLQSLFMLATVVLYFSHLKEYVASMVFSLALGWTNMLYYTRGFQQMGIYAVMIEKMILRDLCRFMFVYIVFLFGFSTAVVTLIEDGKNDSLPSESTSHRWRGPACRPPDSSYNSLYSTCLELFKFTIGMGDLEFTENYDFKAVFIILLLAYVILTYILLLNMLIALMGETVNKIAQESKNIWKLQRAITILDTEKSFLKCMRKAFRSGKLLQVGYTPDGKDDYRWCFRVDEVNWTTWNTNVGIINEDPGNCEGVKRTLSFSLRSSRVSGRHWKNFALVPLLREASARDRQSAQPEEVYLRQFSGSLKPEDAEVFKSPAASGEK
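Fluo-8 calcium influx in TRPV1-expressing cells, kinetic read (ex 480/em 520 nm). Compound added and read 3 min for agonist activity, followed by capsaicin at EC20 final and 2 min further read for enhancement.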
IMPase Li cell = IMPase inhibition in cells with lithium potentiation | CHO-M1 cells, IP1 TR-FRET (IP-One), carbachol + lithium | Potency, µM (highest dose often 59.4 µM), without a hit: at the top dose activity, negative = IMPase inhibition, actives largely listed as inhibitors | hit rate 0.35% among 210,000 | AID 1457;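 further: IP1 builds up when IMPase is blocked and the TR-FRET signal falls; potency means the concentration at half of the fitted maximal effect; plate controls were basal vehicle for no effect and high inhibitor control for full effect; nearly all actives have a fitted effect of over 50% in size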
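IP1 accumulation measured by competitive TR-FRET in lysed CHO-M1 cells after 30 min compound exposure at 37C, with a small lithium addition to potentiate weak responses. Hill-equation AC50 from ratio and donor-channel data.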
A-T KAP1 phos = potential ataxia-telangiectasia treatments restoring KAP-1 phosphorylation; F2112 A-T fibroblasts, KAP-1 phosphorylation AlphaLISA; neocarzinostatin DNA damage 30 min before lysis; Potency, µM (series often up to 57.5 µM), for inactives: top-dose activation, actives largely listed as activators; hit rate 0.19% among 320,000; AID 485349; further: potency means the concentration at half of the fitted maximal effect; % of control where 0% means no effect; nearly all actives have a fitted effect of over 45% in size
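hTERT-immortalized A-T patient fibroblasts (F2112), 500 cells/well in OPTI-MEM, 1% FBS, got compounds for 60 min, then NCS for 30 min at 37C. Lysates were then assayed for phospho-KAP-1 by AlphaLISA (anti-pKAP1 donor, anti-KAP1 acceptor beads), 6 hr at 25C.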
TRPV1 agonist = activates the human vanilloid receptor TRPV1; TRPV1-expressing cells, Fluo-8 calcium influx, agonist mode; Q8NER1; activation, % at 8.33 µM; hit rate 0.19% among 320,000; in the data active means activation above about 80%; inconclusive means between about 30% and that limit; further: 0% is about no effect
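TRPV1-expressing cells were cultured overnight at 35.5C and loaded with Fluo-8 calcium dye for 40 to 90 min at room temperature. After a 10 s baseline, compound was added and calcium influx was read kinetically for 3 min (ex 480/em 520 nm).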
Numbers without * were called inactive; [ ] = remark or other dose. The list is not random: actives were taken first. Their share in the collection is about 0.55%. Unless noted, the call rests on the fitted dose curve; in most records, active means well fitted curve in the direction sought with a large enough effect; inconclusive means small, poorly fitted or top-dose-only effect, or another doubt; inactive means no such curve, though single readings can be large; an effect the other way counts as inactive or inconclusive.

Results for CC(=O)c1cccc(NC(=S)NCCc2ccc(Cl)cc2)c1 ?
TRPV1 potentiator: 5; IMPase Li cell: 5%; A-T KAP1 phos: 1%; TRPV1 agonist: 85*

How did C[Si](C)(c1ccc(C(=O)O)cc1)c1ccc(C(=O)O)cc1 do in these assays?
IMPase Li cell: -1%

How did CCOC(=O)[C@H]1[C@H]2COc3ccc(C)cc3[C@@H]2N2C(=O)c3cc(F)ccc3NC(=O)[C@@]12C do in these assays?
TRPV1 potentiator: 18; A-T KAP1 phos: 9%; TRPV1 agonist: 91*

Results for CCOC(=O)[C@H]1[C@H]2COc3ccc(C)cc3[C@@H]2N2C(=O)c3ccccc3NC(=O)[C@@]12C ?
TRPV1 potentiator: 7; A-T KAP1 phos: 4%; TRPV1 agonist: 90*

How did O=C(CSc1nc2c(c(C(F)(F)F)n1)CCc1ccccc1-2)NCc1ccccc1 do in these assays?
TRPV1 potentiator: -23; IMPase Li cell: 10µM*; A-T KAP1 phos: 7%; TRPV1 agonist: inconclusive

Results for O=C1C([N+](=O)[O-])=C(O)c2cccc3cccc1c23 ?
TRPV1 potentiator: 28; A-T KAP1 phos: 28µM*; TRPV1 agonist: 2

How did O=C(NCCC1=CCCCC1)c1ccc(Cl)c(S(=O)(=O)N2CCOCC2)c1 do in these assays?
TRPV1 potentiator: -13; IMPase Li cell: 0%[38.3 µM]; A-T KAP1 phos: 0%; TRPV1 agonist: 82*

How did CC(C)(C)c1ccc(S(=O)(=O)/C=C\C#N)cc1 do in these assays?
IMPase Li cell: 32%

What do the screens show for `Cn1c2ccccc2c2ncn(Cc3ccc(F)cc3)c(=O)c21`?
TRPV1 potentiator: -3; A-T KAP1 phos: 22%; TRPV1 agonist: 80*

What do the screens show for `Cc1cc(C)c2nc(-c3ccccn3)cc(C(=O)NCc3cc(C)n(C)n3)c2c1`?
TRPV1 potentiator: -16; IMPase Li cell: inconclusive; A-T KAP1 phos: 0%; TRPV1 agonist: 87*

Results for CCCCN(CC)CCCNC(=O)c1cn(CC(C)C)c(=O)c2c1c1ccccc1n2C ?
TRPV1 potentiator: -3; A-T KAP1 phos: 25µM*; TRPV1 agonist: -1

Results for Cc1cnc2c3c(cc(Cl)c2c1)-c1ccccc1S(=O)(=O)N3 ?
TRPV1 potentiator: -6; TRPV1 agonist: 22

Results for COC(=O)N1C2=C(c3ccccc3[C@@H]1CC(=O)Nc1ccc3cc4ccccc4cc3c1)[C@@H]1C(=O)N(c3ccccc3)C(=O)[C@@H]1[C@H](C)C2 ?
IMPase Li cell: 7%

How did c1cncc(CNc2ncnc3ccc(-c4ccco4)cc23)c1 do in these assays?
A-T KAP1 phos: 8%

Results for Cc1cc(Oc2ccccc2)nc(-c2ccccc2)n1 ?
TRPV1 potentiator: -16; IMPase Li cell: 10%[38.3 µM]; A-T KAP1 phos: 18µM*; TRPV1 agonist: 1

What do the screens show for `CC(C)[C@H](NC(=O)c1cc2cc(Cl)ccc2n1C)C(=O)N1CCC(C(=O)O)CC1`?
TRPV1 potentiator: -17; A-T KAP1 phos: -1%; TRPV1 agonist: -1

What do the screens show for `COc1ccc(-c2csc(-n3ncc(C(=O)O)c3C(F)(F)F)n2)cc1`?
TRPV1 potentiator: -7; A-T KAP1 phos: 40µM*; TRPV1 agonist: 3

How did NC(=O)C1CCN(Cc2nc3cc(C(F)(F)F)ccc3c(=O)[nH]2)CC1 do in these assays?
TRPV1 potentiator: -23; A-T KAP1 phos: 11µM*; TRPV1 agonist: 7

What do the screens show for `C#CCOCCOCCOCCNc1nc(N2CCN(C(=O)[C@H](CCC(=O)O)n3cc(C(N)CO)nn3)CC2)nc(N2CCN(C(=O)[C@H](CCC(=O)O)n3cc(C(N)CC(C)C)nn3)CC2)n1` (some centres undefined)?
TRPV1 potentiator: inconclusive; A-T KAP1 phos: 18µM*; TRPV1 agonist: -4

Results for O=C(Nc1ccc([N+](=O)[O-])cc1)N1CCCCCC1 ?
TRPV1 potentiator: -20; A-T KAP1 phos: 9%; TRPV1 agonist: 19

How did COc1ccc(C2c3ccc(O)cc3Oc3ncn(CCCO)c(=N)c32)cc1 (centres undefined) do in these assays?
TRPV1 potentiator: -2; A-T KAP1 phos: 25µM*; TRPV1 agonist: 2

What do the screens show for `O=C(CC1CCCC1)N1CCCC(Nc2ccc(F)cc2)C1` (centres undefined)?
TRPV1 potentiator: -5; A-T KAP1 phos: 10%; TRPV1 agonist: 3

How did O=C(Nc1ccc2c3c(cccc13)CC2)c1cccc([N+](=O)[O-])c1 do in these assays?
TRPV1 potentiator: -18; IMPase Li cell: 6%; A-T KAP1 phos: 1%; TRPV1 agonist: inconclusive

What do the screens show for `CC(C)(C)OC(=O)N1CSC[C@H]1C(=O)NC[C@H](CC(=O)O)c1ccc(Cl)cc1`?
TRPV1 potentiator: 0; A-T KAP1 phos: 7.1µM*; TRPV1 agonist: -6

How did Cn1c(/C(C#N)=C(\O)COc2ccc3ccccc3c2)nc2ccccc21 do in these assays?
TRPV1 potentiator: inconclusive; IMPase Li cell: 7.1µM*; A-T KAP1 phos: 3%; TRPV1 agonist: -3

What do the screens show for `CC(=O)c1cccc(OCC(O)CNCC2COc3ccccc3O2)c1` (centres undefined)?
TRPV1 potentiator: -24; A-T KAP1 phos: 50µM*; TRPV1 agonist: 6

What do the screens show for `Fc1cccc(CNc2ncnc3ccc(-c4cccnc4)cc23)c1`?
A-T KAP1 phos: -4%

Results for COCC(=O)N1CCc2nc(-c3ccc(OC)cc3C)c3c(c2C1)CO[C@@H](c1ccccc1)C3 ?
IMPase Li cell: 5%

What do the screens show for `CC1CCC2(CC1)NC(=O)N(CC(=O)Nc1nc(-c3ccc(F)cc3)cs1)C2=O` (centres undefined)?
TRPV1 potentiator: 11; IMPase Li cell: 14µM*; A-T KAP1 phos: 11%; TRPV1 agonist: 3

What do the screens show for `C=CCNC(=O)N1CCc2nc(COc3ccccc3)c3c(c2C1)CO[C@@H](C)C3`?
IMPase Li cell: -12%

What do the screens show for `O=C1CCC[C@@H]2CC(NCc3ccc(Cl)c(Cl)c3)C[C@@H]3CCN1[C@H]23` (some centres undefined)?
IMPase Li cell: 7%

What do the screens show for `Cc1ncn(-c2ccccc2O)c1C`?
IMPase Li cell: -10%

Results for Cc1ccc(-c2cc(C(F)(F)F)c(C#N)c(SCC(=O)O)n2)cc1 ?
TRPV1 potentiator: -4; IMPase Li cell: 0%; A-T KAP1 phos: 3%; TRPV1 agonist: 8

How did C#CCSc1nc(-c2cccs2)ccc1C#N do in these assays?
TRPV1 potentiator: 6; IMPase Li cell: 17%[38.3 µM]; A-T KAP1 phos: 6%; TRPV1 agonist: 3

What do the screens show for `C/C(=N\NC(=O)c1ccncc1)c1cccc(NC(=O)c2ccc(C(C)(C)C)cc2)c1`?
TRPV1 potentiator: 0; A-T KAP1 phos: 8%; TRPV1 agonist: 85*

What do the screens show for `O=C(O)CC(C(=O)O)N1C(=O)/C(=C/C=C/c2ccco2)SC1=S` (centres undefined)?
TRPV1 potentiator: -3; A-T KAP1 phos: -11%; TRPV1 agonist: -4

What do the screens show for `CN(Cc1cc(C(C)(C)C)cc(Br)c1O)Cc1cc(C(C)(C)C)cc(Br)c1O`?
IMPase Li cell: 2%

Results for COc1cc(OC)cc(C(=O)Nc2ccc([N+](=O)[O-])cn2)c1 ?
TRPV1 potentiator: -8; IMPase Li cell: 2%; A-T KAP1 phos: 8%; TRPV1 agonist: 8

What do the screens show for `N[C@@H](Cc1[nH]nc2ccccc12)C(=O)O`?
IMPase Li cell: 0%

How did CN1CCN(c2ccc3nc(-c4ccc5nc(-c6ccc(O)cc6)[nH]c5c4)[nH]c3c2)CC1 do in these assays?
IMPase Li cell: -4%
